What follows are compounds tested against Solute carrier family 2, facilitated glucose transporter member 1 (Homo sapiens) (UniProt P11166) (assay: ST_JUDE_LEISH: Cytotoxicity at 2uM final concentration against transgenic Leishmania Mexicana promastigotes LmGLUT1 that are glucose transport deficient and complemented with the human glucose transporter GLUT1. Activity is measured by DNA content using SYBR green in vitro).
Type: functional

Sequence of Solute carrier family 2, facilitated glucose transporter member 1 (Homo sapiens) (P11166 whole entry): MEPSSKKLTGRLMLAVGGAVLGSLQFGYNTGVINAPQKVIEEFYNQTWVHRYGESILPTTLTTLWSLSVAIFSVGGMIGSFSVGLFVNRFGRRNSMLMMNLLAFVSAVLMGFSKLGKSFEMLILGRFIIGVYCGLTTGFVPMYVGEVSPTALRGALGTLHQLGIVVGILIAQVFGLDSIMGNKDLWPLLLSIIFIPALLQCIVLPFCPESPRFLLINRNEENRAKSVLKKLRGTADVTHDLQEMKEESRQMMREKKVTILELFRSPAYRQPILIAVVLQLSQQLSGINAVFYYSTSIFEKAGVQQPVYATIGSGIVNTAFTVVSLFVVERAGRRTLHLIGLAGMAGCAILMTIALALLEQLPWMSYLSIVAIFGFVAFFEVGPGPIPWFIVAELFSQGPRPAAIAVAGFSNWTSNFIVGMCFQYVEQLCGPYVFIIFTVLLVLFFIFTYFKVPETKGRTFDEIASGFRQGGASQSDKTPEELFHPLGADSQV

SMILES | inhibition
CN(C)c1ccc2c(c1)Sc1cc(N(C)C)ccc1N2C(=O)c1cccc(C(=O)O)c1 | -1.08%
Clc1ccc(OCc2ccccc2)c(Cc2ccc(-c3nc4cnccc4[nH]3)o2)c1 | 0.59%
CSc1ccc(CN2CCC(NC(=O)c3ccc(-c4cccc(Cl)c4)s3)CC2)cc1 | 7.55%
CS(=O)(=O)c1ccc2c(c1)CCN(CCC1CCC(NC(=O)c3cc4cccc(Br)c4[nH]3)CC1)CC2 (stereo not given) | 2.5%
O=C(Nc1cc(F)cc(F)c1)N1CCOC(CCN2CCC3(CCc4ccccc43)CC2)(c2ccc(Cl)c(Cl)c2)C1 (stereo not given) | 3.28%
O=C(NCCCCN1CCC(C(c2ccccc2)c2ccccc2)CC1)c1ccc(NC(=O)c2ccc(Cl)cc2)cc1 | -0.78%
NC1CCN(Cc2cccc(-c3csc(-c4nc5ccccc5[nH]4)c3)c2)C1 (stereo not given) | 2.21%
CCCCNCc1ccc(-c2nc(CN(CCCn3ccnc3)C(=O)C3COc4ccccc4O3)cs2)cc1 (stereo not given) | 0.43%
COc1cc(Cc2cnc(N)nc2N)cc(OCCn2ccccc2=O)c1OC | 2.42%
CCOC(=O)c1nc(-c2ccc(-c3ccccc3)cc2)[nH]c1N | 3.98%
Nc1ccc(-c2nc3cc(Oc4ccc5[nH]c(-c6ccc(N)cc6)nc5c4)ccc3[nH]2)cc1 | -3.07%
Cc1[nH]cnc1-c1cccc(NC(=O)c2cc3ccccc3s2)c1 | -1.01%
COc1ccc2ncc(C#N)c(CCN3C4CCC3CC(NCc3ccc5c(n3)NC(=O)CS5)C4)c2c1 (stereo not given) | 4.35%
CN(C)CCNC(=O)c1ccc(-c2cnc3ccc(NCc4ccc(Cl)c(Cl)c4)nn23)cc1 | -1.43%
CN(CCCNCc1ccc2ccccc2c1)CCCNCc1ccc2ccccc2c1 | 12.4%
CS(=O)(=O)c1cccc(-c2cnc(N)c3cc(-c4cccc(F)c4)ccc23)c1 | 1.57%
CC(C)(C)c1ccc(NC(=O)N[C@@H]2CCN(c3ccnc4ccccc34)C2)cc1 | 0.09%
CN(C)c1ccc(OCCCCCCOc2ccccc2)cc1 | 1.32%
CN1CCC(NCc2ccc(-c3ccc(Cl)cc3)cc2)CC1 | 5.65%
c1ccn2c(Sc3ncnc4sccc34)ncc2c1 | -0.89%
COc1cc2c(c(Cl)c1OC)CCN(Cc1ccccc1)CC2c1ccc(NC(=O)C(F)(F)F)cc1 (stereo not given) | 3.91%
COc1cc(C(C)C)ccc1C1CCN(CCCCNC(=O)c2ccc(NC(=O)c3ccc(Cl)cc3)cc2)CC1 | 4.4%
Cc1ccc(C)c(Cn2ccc3nc(N)nc(N)c32)c1 | 2.05%
Fc1cccc(COc2ccc(Nc3ncnc4sc(C#C[C@H]5CCCN5)cc34)cc2F)c1 | 0.5%
COc1cc(C(=O)Nc2nc3ccccc3[nH]2)ccc1OCC(=O)Nc1cccc(C(F)(F)F)c1 | 2.59%

From ChEMBL document CHEMBL3433997, “St. Jude Leishmania screening dataset” (2016)
